The source of these data is PubChem BioAssay.

For part of these data: Potency and affinity values are given separately. The source made the active and inactive calls.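 The calls were made as follows, unless noted: active = fluorescence ratio normalized to control raised more than 50% in primary screen plus both repeat runs; inactive = the rest.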

For experiment [1], the system named is TRPC4 beta (transient receptor potential cation channel C4), mouse. Briefly: TRPC4 cation channel opening, retest – cell-based, Fluo4 calcium, HEK293 TRPC4beta/mu-opioid, duplicates, 10 µM, confirmation (AID 2426). The conditions noted are these: Fluo4 calcium fluorescence, at 10 µM; stronger effect = higher value.
The test system of experiment [2] is transient receptor potential cation channel C4 beta (TRPC4), mouse. Briefly: TRPC4 cation channel opening, second retest – cell-based, second round, Fluo4, HEK293 TRPC4beta/mu-opioid, 1 µM, confirmation (AID 2461;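 active = primary screen active and over 50% activation in each of two duplicate runs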). The conditions noted are these: Fluo4 calcium fluorescence, at 1 µM; stronger effect = higher value.
The subject of experiment [3] is TRPC4 (transient receptor potential cation channel C4 beta), mouse. Briefly: potentiation of DAMGO EC20 TRPC4 response – cell-based, second round, Fluo-4, HEK293 TRPC4beta/mu-opioid, 1 µM, confirmation (AID 2554;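 active = primary screen hit whose fluorescence ratio, in both repeats, exceeds the weak agonist control mean by 3 SD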). The conditions noted are these: DAMGO EC20, Fluo-4 calcium flux, at 1 µM; stronger effect = higher value. On the technique in general: A change in cytosolic calcium serves as a functional read-out for many receptors and channels.

In experiment [4] the test system is TRPC4 beta (transient receptor potential cation channel C4), mouse. In words: potentiation of DAMGO EC20 TRPC4 response – cell-based, Fluo-4, HEK293 TRPC4beta/mu-opioid, confirmation (AID 2555;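 active = primary screen hit whose calcium fluorescence ratio, in both repeats, exceeds the weak agonist control mean by 3 SD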). The conditions noted are these: DAMGO EC20, Fluo-4 calcium flux, at 10 µM; stronger effect = higher value.
In experiment [5] the target is Short transient receptor potential channel 4 (Mus musculus) (UniProt Q9QUQ5). Briefly: blockers of DAMGO-evoked TRPC4 calcium flux – cell-based, Fluo4, HEK293 TRPC4beta/mu-opioid, confirmation (AID 2636;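 active = calcium signal cut by more than 3 SD below the full-agonist control yet still positive, in both repeats and the earlier primary screen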). The conditions noted are these: at 10 µM; stronger effect = higher value.
Experiment [6] has the same target. Briefly: blockers of DAMGO-evoked TRPC4 calcium flux – cell-based, second round, Fluo4, HEK293 TRPC4beta/mu-opioid, 1 µM, confirmation (AID 2637;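 active = calcium signal ratio cut to more than 3 SD under the fully stimulated control mean yet still positive, in both repeats and the primary screen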;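 as to inhibition: percent of integrated ratio relative to wells lacking test compound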). The conditions noted are these: at 1 µM; stronger effect = higher value.
For experiment [7] the target is unchanged. In words: calcium entry via TRPC4 opening agents – cell-based, HEK293 TRPC4/mu-opioid, Fluo-4 calcium, dose response (AID 434937;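 active = primary screen activator hit with a dose response curve and TRPC4 channel activation at any tested dose; inactive = no activation, no dose response, or not a primary hit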).
For experiment [8] the target is unchanged. Briefly: potentiation of DAMGO-evoked TRPC4 calcium signal – cell-based, HEK293 TRPC4/mu-opioid, Fluo-4 calcium, EC20 DAMGO, dose response (AID 434941;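 active = earlier screen potentiator hit that boosts the TRPC4 ion channel at some dose, with a dose response; inactive = no potentiation, no dose response, or not a prior hit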;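 also: calcium entry triggered by an EC20 dose of DAMGO at the co-expressed mu-opioid receptor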).
Experiment [9] concerns the target Short transient receptor potential channel 6 (Mus musculus) (UniProt Q61143). Briefly: TRPC6 blockade by TRPC4 inhibitor hits – cell-based, HEK293, membrane potential dye, duplicate, selectivity assay for TRPC4 inhibitor project, confirmation (AID 434948;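 active = active in primary screen and both duplicates, each dropping signal beyond three positive-control SD with fluorescence still positive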). The conditions noted are these: HEK293 TRPC6, membrane potential dye fluorescence, at 10 µM, stimulated with maximal-effect acetylcholine; stronger effect = higher value.

Experiment [10] shares this target. In words: TRPC6 opening by TRPC4 activator hits – cell-based, HEK293, membrane potential dye, duplicate, selectivity assay for TRPC4 activator project, confirmation (AID 434950;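 active = membrane potential signal rise above negative control mean plus 3 SD in both duplicates, also active in the earlier TRPC4 screen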). The conditions noted are these: HEK293 TRPC6, membrane potential fluorescence, at 10 µM; activation: stronger effect = higher value; outcome: activation.
Experiment [11] shares this target. Briefly: positive modulators of mouse TRPC6 channel – HEK293 cells, membrane potential dye, duplicate, selectivity assay for TRPC4 potentiator project, confirmation (AID 434952;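 active = compound raising the membrane signal above positive-control mean plus 3 SD in both repeats, and a primary screen hit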). The conditions noted are these: HEK293 TRPC6, membrane potential dye fluorescence, at 10 µM, maximal acetylcholine added after compound; stronger effect = higher value.
The target of experiment [12] is Short transient receptor potential channel 4 (Mus musculus) (UniProt Q9QUQ5). In words: calcium flux activators in TRPC4/5HT1a cells, counter-screen for TRPC4 activator project, cell-based, second counter screen, HEK293 TRPC4/5HT1a, Fluo-4 (AID 434977;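 active = calcium signal rise above buffer-control mean plus 5 SD in both duplicates, and also a hit in the primary screen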). The conditions noted are these: Fluo-4 calcium flux, at 10 µM; stronger effect = higher value.
Experiment [13] is described as follows: serotonin-gated TRPC4 signal block – cell-based, second counter screen, HEK293 TRPC4/5HT1a, Fluo-4, counter-screen for TRPC4 inhibitor project, confirmation (AID 434978;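 active = primary screen active whose calcium signal fell more than 3 SD beyond the full-serotonin control mean in both duplicate plates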;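 as to outcome: serotonin given first at submaximal then at maximal dose after compound preincubation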). The conditions noted are these: Fluo-4 calcium flux, at 10 µM, serotonin added to trigger calcium flux; stronger effect = higher value. In general terms: The purpose of a counterscreen is to sort out artefacts and off-target activity.

Experiment [14] concerns TRPC4 (mouse), co-expressed with 5HT1a in HEK293. In words: enhancement of serotonin-evoked TRPC4 response – cell-based, second counter screen, HEK293 TRPC4/5HT1a, Fluo-4, counter-screen for TRPC4 potentiator project, confirmation (AID 434979;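 active = signal rise over 3 SD above mean of control wells given weak agonist, in both repeats and first screen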). The conditions noted are these: Fluo-4 calcium flux, at 10 µM, serotonin added at its EC20 dose; stronger effect = higher value.
A short description of experiment [15]: nonspecific calcium rise without TRPC4 – cell-based, HEK293 mu-opioid receptor line, counter-screen for TRPC4 activator project, confirmation (AID 449723;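 active = hit in primary screen, with calcium signal over 5 SD above buffer well mean in both duplicates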;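 also: counter screen cells carry the mu-opioid receptor alone and lack TRPC4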). The conditions noted are these: HEK293 mu-opioid cells, Fluo-4 calcium fluorescence, at 10 µM; stronger effect = higher value.
The nature of experiment [16]: nonspecific potentiation of DAMGO calcium response – cell-based, HEK293 mu-opioid receptor line, counter-screen for TRPC4 allosteric potentiator project, confirmation (AID 449724;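 active = calcium signal rise more than 3 SD above the low-dose agonist control mean, in both duplicate plates and the primary screen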;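 also: HEK293 cells carrying mu-opioid receptor only with no TRPC4 channel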). The conditions noted are these: HEK293 mu-opioid receptor cells, Fluo-4 calcium flux, at 10 µM, compound added before EC20 DAMGO stimulus; stronger effect = higher value.

Sequence of Short transient receptor potential channel 4 (Mus musculus) (Q9QUQ5 whole entry, looked up): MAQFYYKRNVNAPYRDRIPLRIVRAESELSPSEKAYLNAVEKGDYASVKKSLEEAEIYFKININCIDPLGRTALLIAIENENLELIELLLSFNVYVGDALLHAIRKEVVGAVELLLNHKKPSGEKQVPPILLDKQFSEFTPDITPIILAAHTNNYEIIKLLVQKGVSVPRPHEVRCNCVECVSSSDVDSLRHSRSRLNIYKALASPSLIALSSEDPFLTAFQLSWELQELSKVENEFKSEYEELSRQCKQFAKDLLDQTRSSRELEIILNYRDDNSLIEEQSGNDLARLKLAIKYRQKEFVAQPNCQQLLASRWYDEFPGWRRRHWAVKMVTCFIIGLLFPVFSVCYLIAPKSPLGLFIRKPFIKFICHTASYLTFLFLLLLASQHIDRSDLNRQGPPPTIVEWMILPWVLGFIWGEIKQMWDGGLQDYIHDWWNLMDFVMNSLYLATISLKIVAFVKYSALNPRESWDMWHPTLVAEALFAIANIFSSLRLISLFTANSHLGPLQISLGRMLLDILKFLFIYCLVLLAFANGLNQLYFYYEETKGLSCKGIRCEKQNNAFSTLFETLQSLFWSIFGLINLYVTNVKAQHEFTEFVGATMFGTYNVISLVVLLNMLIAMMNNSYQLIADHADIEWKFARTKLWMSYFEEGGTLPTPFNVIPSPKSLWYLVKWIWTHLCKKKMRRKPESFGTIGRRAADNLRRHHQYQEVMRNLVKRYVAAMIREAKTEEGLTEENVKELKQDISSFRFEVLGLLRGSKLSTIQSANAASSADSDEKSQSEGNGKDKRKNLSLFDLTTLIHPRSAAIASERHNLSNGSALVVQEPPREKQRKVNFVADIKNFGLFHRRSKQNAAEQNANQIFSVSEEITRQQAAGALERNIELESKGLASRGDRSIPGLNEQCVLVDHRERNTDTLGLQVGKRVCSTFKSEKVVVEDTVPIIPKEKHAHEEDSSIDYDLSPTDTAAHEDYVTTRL
Sequence of Short transient receptor potential channel 6 (Mus musculus) (Q61143 whole entry, looked up): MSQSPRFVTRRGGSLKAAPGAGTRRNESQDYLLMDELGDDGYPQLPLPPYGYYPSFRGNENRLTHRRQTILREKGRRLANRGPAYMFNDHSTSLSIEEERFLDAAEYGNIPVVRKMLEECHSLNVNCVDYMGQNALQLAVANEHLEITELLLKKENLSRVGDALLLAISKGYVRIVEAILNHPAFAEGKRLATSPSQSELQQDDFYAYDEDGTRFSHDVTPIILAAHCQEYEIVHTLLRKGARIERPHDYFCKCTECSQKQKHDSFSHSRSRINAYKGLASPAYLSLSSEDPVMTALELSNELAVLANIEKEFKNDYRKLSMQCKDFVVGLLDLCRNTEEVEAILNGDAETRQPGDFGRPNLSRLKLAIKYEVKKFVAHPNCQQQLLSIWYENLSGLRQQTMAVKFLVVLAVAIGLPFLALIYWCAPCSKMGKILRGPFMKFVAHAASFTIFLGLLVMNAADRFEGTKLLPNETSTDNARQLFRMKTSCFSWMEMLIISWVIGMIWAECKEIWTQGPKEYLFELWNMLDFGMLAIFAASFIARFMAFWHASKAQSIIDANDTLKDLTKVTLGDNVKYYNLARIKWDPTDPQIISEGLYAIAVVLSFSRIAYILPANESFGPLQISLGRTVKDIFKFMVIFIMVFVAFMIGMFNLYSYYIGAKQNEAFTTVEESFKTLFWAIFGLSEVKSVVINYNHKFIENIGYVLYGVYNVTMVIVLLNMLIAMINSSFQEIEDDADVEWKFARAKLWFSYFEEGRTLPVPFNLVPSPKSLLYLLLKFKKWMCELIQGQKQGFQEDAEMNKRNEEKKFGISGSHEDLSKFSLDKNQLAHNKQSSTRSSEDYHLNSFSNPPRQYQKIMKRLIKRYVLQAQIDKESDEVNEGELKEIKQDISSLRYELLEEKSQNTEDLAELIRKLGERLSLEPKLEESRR

For orientation: inhibition means the percentage by which the read-out fell short of the control. On to `Cc1ccc(Sc2ccc(CO)cc2[N+](=O)[O-])cc1`, for which the result in experiment [1], in [2], in [3], in experiment [4], in [6] and in experiment [7] was inactive. Moreover, the outcome in [8], in [9], in experiment [10], in [11], in experiment [12] and in experiment [14] was inactive. The outcome in experiment [15] and in experiment [16] was inactive. The inhibition in experiment [5] was 98% (active); in [13], 7.78% (active).

Take `CC1CCCN(c2c3c(nc4ccccc24)CCCC3)C1` (stereo not given): the outcome in experiment [1], in [2], in experiment [3], in [4], in experiment [5] and in experiment [6] was inactive. Further, the outcome in experiment [7], in experiment [8], in [9], in experiment [10], in [11] and in [12] was inactive. The result in experiment [14], in [15] and in experiment [16] was inactive. Besides, in experiment [13], the inhibition is 27.9% (active).

With `CC(C)CN(CC(C)C)c1nc(N)c(C#N)c(CC#N)c1C#N`, the result in experiment [1], in experiment [2], in experiment [3], in experiment [4], in experiment [6] and in experiment [7] was inactive. Further, the result in [8], in experiment [9], in experiment [10], in experiment [11], in experiment [12] and in [14] was inactive. Further, the outcome in experiment [15] and in [16] was inactive. Further, the inhibition in [5] was 85% (active); in experiment [13], 39.2% (active).

For the molecule `CCOC(=O)C1(Cc2ccccc2)CCN(CC2CC=CCC2)CC1` (stereo not given), the result in experiment [1], in experiment [2], in [3], in experiment [4], in experiment [6] and in experiment [7] was inactive. Besides, the result in experiment [8], in [9], in [10], in experiment [11], in experiment [12] and in experiment [13] was inactive. The result in experiment [14], in [15] and in experiment [16] was inactive. Further, in experiment [5], the inhibition is 93% (active).

`Cc1c(CCOC(=O)c2ccc([N+](=O)[O-])cc2)sc[n+]1CC(=O)c1ccccc1`: the result in experiment [1], in experiment [2], in experiment [3], in experiment [4], in [6] and in [7] was inactive. Moreover, the outcome in experiment [8], in experiment [9], in experiment [10], in experiment [11], in experiment [12] and in experiment [14] was inactive. Further, the result in experiment [15] and in experiment [16] was inactive. Moreover, the inhibition is 92% (active) in experiment [5] and 42.9% (active) in [13].

For `CCCCN(Cc1ccccc1)C(=O)C1CCN(Cc2sccc2C)CC1`, the outcome in experiment [1], in experiment [2], in experiment [3], in [4], in experiment [7] and in experiment [8] was inactive. Besides, the molecule was classed as inactive in experiment [9], in [10], in [11], in [12], in experiment [14] and in [15]. Further, in experiment [16], the outcome was inactive. In addition, the results for the inhibition in experiment [5], in experiment [6] and in [13] were 90% (active), 46% (active) and 32.5% (active), respectively.

As for `c1csc(CNc2nc(-c3cccs3)nc3ccccc23)c1`, the outcome in experiment [1], in experiment [2], in experiment [3], in [4], in experiment [6] and in [7] was inactive. Also, the result in experiment [8], in [9], in experiment [10], in experiment [11], in experiment [12] and in experiment [14] was inactive. Moreover, the result in experiment [15] and in experiment [16] was inactive. Moreover, the inhibition in experiment [5] is 78% (active); in experiment [13] it was 29.7% (active).

Turning to `CCOC(=O)C1(Cc2cccc(F)c2)CCN(Cc2c(C)nn(CC)c2C)CC1`, the result in experiment [1], in experiment [2], in [3], in experiment [4], in experiment [6] and in experiment [7] was inactive. Further, the result in [8], in experiment [9], in experiment [10], in experiment [11], in experiment [12] and in [13] was inactive. Moreover, the outcome in [14], in [15] and in [16] was inactive. For the same molecule, the inhibition in experiment [5] is 86% (active).

In the case of `Cc1[nH]n(C)c(=O)c1C(=O)c1c(-c2c(Cl)cccc2Cl)noc1C`, the result in experiment [1], in [2], in [3], in [4], in [7] and in experiment [8] was inactive. The molecule was called inactive in [9], in experiment [10], in [11], in experiment [12], in experiment [14] and in experiment [15]. In experiment [16], the result was inactive. Besides, the values for the inhibition in experiment [5], in experiment [6] and in experiment [13] were 90% (active), 42% (active) and 27.3% (active), respectively.

Turning to `CCOC(=O)c1c(-c2cccc(C)c2)csc1NC(=O)C1CC=CCC1C(=O)O` (stereo not given), the outcome in experiment [1], in experiment [2], in experiment [3], in experiment [4], in [6] and in [7] was inactive. The result in [8], in experiment [9], in experiment [10], in experiment [11], in experiment [12] and in experiment [14] was inactive. Moreover, the outcome in experiment [15] and in experiment [16] was inactive. Besides, the inhibition in [5] was 89% (active); in experiment [13], 46.1% (active).

`C=CCSc1nnc2n(-c3ccccc3OC)c(=O)c3c4c(sc3n12)CCC4`: the result in [1], in experiment [2], in experiment [3], in experiment [4], in experiment [6] and in experiment [7] was inactive. Also, the outcome in [8], in experiment [9], in experiment [10], in experiment [11], in experiment [12] and in experiment [14] was inactive. Besides, the outcome in experiment [15] and in experiment [16] was inactive. In addition, the inhibition in experiment [5] was 58% (active); in experiment [13], 29.1% (active).

Consider `Cc1cc([N+](=O)[O-])ccc1NCc1ccccc1`, for which the outcome in experiment [1], in [2], in [3], in [4], in experiment [7] and in experiment [8] was inactive. The outcome in experiment [9], in experiment [10], in [11], in [12], in experiment [13] and in [14] was inactive. Moreover, the result in [15] and in experiment [16] was inactive. The values for the inhibition in experiment [5] and in experiment [6] were 97% (active) and 44% (active), respectively.

As to `CCCc1nc(SC2CCCC2)c2c(=O)n(C)c(=O)n(C)c2n1`, the outcome in experiment [1], in experiment [2], in experiment [3], in experiment [4], in [5] and in experiment [6] was inactive. The outcome in experiment [7], in [8], in [9], in experiment [10], in experiment [11] and in experiment [12] was inactive. Moreover, the outcome in experiment [14], in experiment [15] and in experiment [16] was inactive. In addition, the inhibition in [13] is 39.1% (active).

With `O=C(CSc1nc2ccccc2c(=O)n1CCCO)N1CCc2ccccc21`, the outcome in [1], in experiment [2], in experiment [3], in experiment [4], in experiment [7] and in experiment [8] was inactive. The result in [9], in [10], in experiment [11], in experiment [12], in experiment [14] and in experiment [15] was inactive. For the same molecule, the result in experiment [16] was inactive. The values for the inhibition in experiment [5], in [6] and in experiment [13] were 94% (active), 67% (active) and 13.1% (active), respectively.

As for `Cc1ccc(S(=O)(=O)c2cnc(-c3ccccc3)nc2N2CCN(C)CC2)cc1`, the outcome in experiment [1], in experiment [2], in experiment [3], in experiment [4], in experiment [6] and in experiment [7] was inactive. Further, the result in [8], in [9], in experiment [10], in experiment [11], in experiment [12] and in [13] was inactive. For the same molecule, the outcome in [14], in experiment [15] and in experiment [16] was inactive. Besides, the inhibition in experiment [5] is 64% (active).
